The results in this text go back to paper PMC13083723 (Patterns, 2026).

Among all 5,400 compounds or so, about 190 (3.5%) showed an effect of 50% or more. The sample as a whole holds a higher share of strong results than the screen did. Residues, ends and D or L forms follow the SMILES beside them. *: point of attachment. NHCH2CH2OH = OCCN*; For = O=C*

For this test, the system named is Vero-E6. Briefly: primary screen, phospholipidosis by LipidTOX staining; higher = more effect of the substance. To be noted: 10 µM. Put shortly:
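Single-concentration screen at 10 μM, with DMSO 0.1 v/v % and amiodarone 10 μM as controls. Read-out is LipidTOX Red phospholipid staining, which tolerates aldehyde fixation, in Vero-E6 cells.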
Take `COc1ccc2[nH]cc(C3=CCNCC3)c2c1`: the result_ITMP is reported as -0.41%. The result for `Cc1c(-c2ccc(-c3ccccc3F)cc2)nc2ccc(F)cc2c1C(=O)[O-]` reads 5.08%; that for `CN1CCN(c2ccc(Nc3ncc4cc(C#N)c(=O)n(C5CCCC5)c4n3)cc2)CC1`, -0.88%. Next, `CCOc1cc(C(C)(C)C)ccc1C1=N[C@@](C)(c2ccc(Cl)cc2)[C@@](C)(c2ccc(Cl)cc2)N1C(=O)N1CCN(CCCS(C)(=O)=O)CC1`: 106%; `CSc1ccc([C@H]2CN3CCC[C@H]3c3ccccc32)cc1` (racemic): 14.1%; `Cc1ccc(C(=O)Nc2ccc(S(=O)(=O)[O-])c3cc(S(=O)(=O)[O-])cc(S(=O)(=O)[O-])c23)cc1NC(=O)c1cccc(NC(=O)Nc2cccc(C(=O)Nc3cc(C(=O)Nc4ccc(S(=O)(=O)[O-])c5cc(S(=O)(=O)[O-])cc(S(=O)(=O)[O-])c45)ccc3C)c2)c1`: -3.34%. The result for `C[C@]12C=CC(=O)C=C1CCC1C2[C@@H](O)C[C@@]2(C)C1CC[C@]2(O)C(=O)COC(=O)CCC(=O)O` (some centres unmarked) reads -5.57%; that for `CNCCC=C1c2ccccc2CCc2ccccc21`, 64.4%; that for `OCCNC1CCCc2c1[nH]c1ccc(-c3ccccc3)cc21` (centres unmarked), 89.4%.

Regarding `N=C(N)NCCC[C@@H](NC(=O)[C@@H]1CCCN1C(=O)[C@@H]1CSSC[C@H](N)C(=O)N[C@@H](Cc2ccc(O)cc2)C(=O)N[C@@H](Cc2ccccc2)C(=O)N[C@@H](CCC(N)=O)C(=O)N[C@@H](CC(N)=O)C(=O)N1)C(=O)NCC(N)=O`, the result_ITMP is listed as -1.55%. Next, `COc1ccc(C[C@@H](C)[C@@H](C)Cc2ccc(OC)c(OC)c2)cc1OC`: 6.63%; `OC(c1cc(C(F)(F)F)nc2c(C(F)(F)F)cccc12)C1CCCCN1` (centres unmarked): 50%; `C[C@H](CSC(=O)c1ccccc1)C(=O)N1C[C@@H](Sc2ccccc2)C[C@H]1C(=O)[O-]`: -1.35%. The result for `COc1cc(CN(CCN)C(=O)c2cccs2)ccc1OCc1ccccc1` reads 85.4%; that for `CC(C)CC(NC(=O)C(C)NC(=O)CNC(=O)C(NC=O)C(C)C)C(=O)NC(C)C(=O)NC(C(=O)NC(C(=O)NC(C(=O)NC(Cc1c[nH]c2ccccc12)C(=O)NC(CC(C)C)C(=O)NC(Cc1c[nH]c2ccccc12)C(=O)NC(CC(C)C)C(=O)NC(Cc1c[nH]c2ccccc12)C(=O)NC(CC(C)C)C(=O)NC(Cc1c[nH]c2ccccc12)C(=O)NCCO)C(C)C)C(C)C)C(C)C` (centres unmarked) (For-VGALAVVVWLWLWLW-NHCH2CH2OH; configuration not given here), -8.15%. Consider `CC(=O)N[C@H]1[C@H]([C@H](O)[C@H](O)CO)OC(C(=O)O)=C[C@@H]1NC(=N)N`, for which the result_ITMP is listed as -15.8%. Consider `COc1ccc(CCN)cc1OC`, for which the result_ITMP was -4.61%. The result for `c1ccc(CNc2nc(NCc3ccccc3)c3ccccc3n2)cc1` reads 58.9%; that for `NC(=O)OCCCc1ccccc1`, -6.09%. The result for `CCCCCC(O)CCCC(=O)[O-]` (centres unmarked) reads -2.69%; that for `O=S(=O)([O-])c1cc(I)c(O)c2ncccc12`, -9.09%. The result for `C=C(c1ccccc1OCc1cccc(Cl)c1)n1ccnc1` reads 2.27%; that for `COc1ccc(COc2ccc(Cc3cnc(N)nc3N)cc2OC)cc1`, -3.18%.

Take `c1ccc(Oc2nc(NC3CCCCC3)c3nc[nH]c3n2)cc1`: the result_ITMP was -2.48%. With `CC(CN1c2ccccc2Sc2ccccc21)N(C)C` (centres unmarked), the result_ITMP came out at 55.4%. Next, `C[C@H](Nc1ncnc2[nH]cnc12)c1cc2ccc(F)cc2nc1-c1ccccn1` [R4A_0002240_001 / SPE_K21077415]: -0.96%.

`Cc1ccc(C(=O)c2ccc(CC(=O)[O-])n2C)cc1`: the result_ITMP is listed as -3.18%.

Regarding `CC(C)(CO)[C@@H](O)C(=O)NCCC(=O)[O-]`, the result_ITMP was 1.43%. The result for `O=C(CN1CCN(Cc2ccc3c(c2)OCO3)CC1)N1c2ccccc2Sc2ccccc21` reads 15.4%.

As to `N=C(N)Nc1nc(CSCCN/C=N/S(=O)(=O)c2ccc(Br)cc2)cs1`, the result_ITMP came to 0.59%. Next, `O=C(Nc1ccc2c(O)cc(S(=O)(=O)[O-])cc2c1)Nc1ccc2c(O)cc(S(=O)(=O)[O-])cc2c1`: -7.47%; `Cc1c(N)nc([C@H](CC(N)=O)NC[C@@H](N)C(N)=O)nc1C(=O)N[C@H](C(=O)N[C@@H](C)[C@H](O)[C@@H](C)C(=O)N[C@@H](C(=O)NCCc1nc(-c2nc(C(=O)NCCC[S+](C)C)cs2)cs1)[C@@H](C)O)C(O[C@H]1O[C@H](CO)[C@H](O)[C@@H](O)[C@H]1O[C@H]1O[C@H](CO)[C@@H](O)[C@H](OC(N)=O)[C@@H]1O)c1c[nH]cn1` (some centres unmarked): 7.07%. With `C[N+]1(C)[C@@H]2C[C@@H](OC(=O)C(O)(c3cccs3)c3cccs3)C[C@H]1[C@@H]1O[C@@H]12`, the result_ITMP was -2.59%. Next, `CN1[C@@H]2CC[C@H]1C[C@@H](OC(=O)c1c[nH]c3ccccc13)C2.CN1[C@@H]2CC[C@H]1C[C@H](OC(=O)c1c[nH]c3ccccc13)C2`: 19.1%. Consider `CCOC(=O)Nc1ccc2c(c1)N(C(=O)CCN(CC)CC)c1ccccc1S2`, for which the result_ITMP is 12%.

Consider `CCN(CC)CCCN(c1ccccc1)C1Cc2ccccc2C1`, for which the result_ITMP was 51.9%. The result for `Cc1c[nH]c(=O)n(CCCN2CCN(c3ccccc3OCC(F)(F)F)CC2)c1=O` reads -1.42%; that for `CCN(CC)CCOc1ccc2c(c1)C(=O)c1cc(OCCN(CC)CC)ccc1-2`, 57.2%. Next, `CC(C)Cc1ccc(C(C)C(=O)O)cc1` (centres unmarked) [R4A_0001344_001 / SPE_A17655518]: -3.6%; `CCN(CC)C(=S)[S-]`: -6.15%; `CCN(CC)CCOc1ccc(/C(=C(\Cl)c2ccccc2)c2ccccc2)cc1`: 108%.

Take `CC1(C)S[C@@H]2C(N3C(=O)[C@@H](c4ccccc4)NC3(C)C)C(=O)N2[C@H]1C(=O)[O-]` (some centres unmarked): the result_ITMP was -1.52%.

As to `CC(C)Cc1ccc(C(C)C(=O)O)cc1` (centres unmarked) [R4A_0001344_001 / SPE_M64062803], the result_ITMP was -5.52%. Next, `[Cl][Ru]([Cl])([Cl])[Cl].c1ccc2[nH]ncc2c1.c1ccc2[nH]ncc2c1`: -2.33%; `CN1CCC(Nc2ncc3ncnc(Nc4ccc(F)c(Cl)c4)c3n2)CC1`: 76.5%; `COc1ccc(F)c(F)c1C(=O)c1cnc(NC2CCN(S(C)(=O)=O)CC2)nc1N`: 16.3%.

With `C[C@]12CC[C@@H](O)C[C@@H]1CC[C@@H]1[C@@H]2CC[C@]2(C)C(c3ccccc3)=CC[C@@H]12`, the result_ITMP is on record as -2.07%. The result for `CSCCC(N)C(=O)O` (centres unmarked) reads -3.06%; that for `COc1c(C)c(C(=O)c2ccc(N)c(C(=O)[O-])c2)n2ccccc12`, -3.94%; that for `CN1CCC(OC(c2ccccc2)c2ccccc2)CC1`, 26.1%. The result for `CCOc1cc2ncc(C#N)c(Nc3ccc(F)c(Cl)c3)c2cc1NC(=O)/C=C/CN(C)C` reads 73.9%; that for `C[C@]12C=CC(=O)C=C1CC[C@@H]1[C@@H]2CC[C@]2(C)OC(=O)CC[C@@H]12`, -2.34%.

Take `O=C([O-])[C@@H](O)[C@@H](O)[C@H](O)[C@@H](O)C(=O)[O-]`: the result_ITMP is given as -1.82%. Next, `CCCCCCCCCCCCCC(=O)[O-].CCCCCCCCCCCCCC(=O)[O-].NC1CCCCC1N.[Pt+2]`: 0.26%. As to `O=C(O)c1ccccc1NC(=O)N1CCC(c2ccccc2C(F)(F)F)CC1`, the result_ITMP is given as -0.92%.

`COc1cc2c(Nc3ccc(NC(=O)c4ccccc4)cc3)ncnc2cc1OCCCN1CCOCC1`: the result_ITMP is reported as -3.61%.

For `CCN(CC)CCNC(=O)COc1ccc(OC)cc1`, the result_ITMP is -4.1%.

On to `COCCCC/C(=N\OCCN)c1ccc(C(F)(F)F)cc1`, for which the result_ITMP is 48.9%. Next, `O=C1[N-]C(=O)C(c2ccccc2)(c2ccccc2)N1`: -1.89%; `C[N+](C)(C)CC(=O)[O-]`: -1.21%. Next, `COc1cc(N)c(Cl)cc1C(=O)OCCCN1CCCCC1`: 0.68%; `CN(C)C(=O)C(CCN1CCC(O)(c2ccc(Cl)cc2)CC1)(c1ccccc1)c1ccccc1`: 67.2%; `CCc1oc2ccccc2c1C(=O)c1ccc(OCC(=O)O)cc1`: -9.49%. The result for `COc1cc2cc(c1Cl)N(C)C(=O)C[C@H](OC(=O)C(C)C)[C@]1(C)O[C@H]1[C@H](C)[C@@H]1C[C@@](O)(NC(=O)O1)[C@H](OC)/C=C/C=C(\C)C2` reads -0.8%; that for `COC(=O)[C@]12CCC(C)(C)C[C@H]1[C@H]1C(=O)C=C3[C@@]4(C)C=C(C#N)C(=O)C(C)(C)[C@@H]4CC[C@@]3(C)[C@]1(C)CC2`, -10.9%; that for `CN(C)CCCO[C@@H]1[C@H]2OC(C)(C)O[C@H]2O[C@@H]1[C@H](O)CO`, -8.5%. Consider `CN[C@@H]1C[C@@H](c2ccc(Cl)c(Cl)c2)c2ccccc21`, for which the result_ITMP came out at 71.1%.

In the case of `O=C([O-])CCC/C=C\C[C@@H]1[C@@H](/C=C/[C@@H](O)COc2cccc(Cl)c2)[C@H](O)C[C@@H]1O` (racemic), the result_ITMP is reported as -1.06%.
